Shown are actives, neighbours in structure and some others; about 5.7% of the full set was active somewhere.
PI5P4Ka inh: PI5P4K alpha (human) kinase inhibition. P48426. max response, %. hit rate 1.2% among 330,000. PI5P4Kalpha enzyme, ADP-Glo luminescence, 60 min; hits give low values. AID 652105; active = max response of -50% or lower; inconclusive = between -30% and -50%; inactive = -30% or higher; note: value at the top dose of about 77 µM
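Luminescence from ADP-Glo served as readout of PI5P4Kalpha activity in a qHTS format. Reaction: enzyme, substrate, compound, ATP at 5 microM final, 60 min at RT.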
HP1b binding inh: HP1-beta chromodomain-methylated histone interaction inhibition | P83916 | AlphaScreen HP1-beta / biotin-H3K9me3 peptide binding | Potency, µM (highest dose often 114 µM), usual class: inhibitors | hit rate 0.56% among 390,000; note: nearly all actives have a fitted effect of over 70% in size
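AlphaScreen: HP1-beta (50 nM) preformed 30 min with biotin-H3(1-18)K9me3 peptide (50 nM) in PBS pH 7.4, 0.01% Tween-20. Compound added for 30 min at RT, then streptavidin donor/nickel chelate acceptor beads (10 ug/mL) for 30 min.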
JMJD2E inh: inhibitors of human JMJD2E histone demethylase. AID 2147. hit rate 1.6% among 230,000. JMJD2E catalytic domain, FDH-coupled NADH fluorescence (FDH is formaldehyde dehydrogenase). B2RXH2. Potency, µM (highest dose often 57.1 µM), actives largely listed as inhibitors; active = well fitted inhibition curve with a large enough effect, not every such curve was filed as active; inconclusive = small, poorly fitted or top-dose-only effect, or another doubt; inactive = no such curve, though single readings can be large or run the other way; note: nearly all actives have a fitted effect of over 50% in size
L3MBTL1 block: blocks human L3MBTL1 | Potency, µM (titrated, usually from 57.1 µM), actives largely listed as inhibitors | hit rate 0.66% among 230,000 | AlphaScreen L3MBTL1–H3K9me1 peptide binding | Q9Y468; note: nearly all actives have a fitted effect of over 60% in size
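L3MBTL1 50 nM + b-AHA-H3(1-15)K9me1 75 nM, 30 min RT; compound added, 30 min RT; streptavidin donor/Ni-chelate acceptor beads 10 ug/mL each final, 30 min RT dark; AlphaScreen read.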
JMJD2A Tudor: blocks the human JMJD2A Tudor domain; AlphaScreen JMJD2A-Tudor / H3K4me3 peptide binding; O75164; Potency, µM (series often up to 114 µM), hits mostly inhibitors; hit rate 4.4% among 390,000; note: nearly all actives have a fitted effect of over 50% in size
BAZ2B inh: inhibitors of human BAZ2B bromodomain; Q9UIF8; AlphaScreen BAZ2B-H3K14Ac peptide displacement; Potency, µM (highest dose often 114 µM), hits mostly inhibitors; hit rate 4.4% among 360,000; AID 504333; note: nearly all actives have a fitted effect of over 60% in size
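Compounds, titrated to a top concentration of 110 uM, were incubated 30 min at room temperature with preformed BAZ2B/acetyl-K14 H3 peptide complex (50 nM each). Proximity signal was measured by AlphaScreen after 20 min with beads.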
A number is an active result; - = inactive; ? = inconclusive; . = not tested or not shown; [ ] = another dose, or the depositor's remark. Unless noted, calls come from the whole dose curve; as a rule, active = well fitted inhibition curve with a large enough effect; inconclusive = small, poorly fitted or top-dose-only effect; inactive = no such curve, though single readings can be large or run the other way.

SMILES	PI5P4Ka inh	HP1b binding inh	JMJD2E inh	L3MBTL1 block	JMJD2A Tudor	BAZ2B inh
CCOC(=O)N1CCC(N(CCN(C)C)C(=S)Nc2cc(Cl)cc(Cl)c2)CC1	-	-	-	.	-	79.4µM
COc1ccc(/C=C(\NC(=O)c2ccc(C)cc2)C(=O)NCCCn2ccnc2)cc1OC	-	-	.	.	-	50µM
CCOc1ccc(NC(=O)Cn2c(=O)n(Cc3ccccc3)c(=O)c3c4c(sc32)CN(C(C)=O)CC4)cc1	.	-	.	.	-	-
CN(C)c1ccc(CN2CCC(C(N)=O)CC2)cc1	-	-	28µM	-	22µM	22µM
Cc1ccc(N=Nc2ccc(N)cc2C)c(S(N)(=O)=O)c1	-	?	?	-	8.91µM	50.1µM
O=C(NC(=S)Nn1cnnc1)c1ccccc1Cl	-	-	-	.	-	?
COc1ccc(CN(CC2CCCO2)C(=O)c2cc3sccc3n2C)c(OC)c1 (configuration not stated)	-	-	-	-	?	56µM
N#CCCn1cnc2c(=S)nc[nH]c21	.	-	-	-	35.5µM	-
CCOC(=O)c1sc2ncn(CC(=O)Nc3ccc(C)cc3Br)c(=O)c2c1C	.	-	.	.	-	-
CCCN1C(=O)/C(=C\C=C2/Sc3ccccc3N2CC)SC1=S	.	.	-	-	.	?
CCOCCCNc1nc(C)nc2c1nnn2Cc1c(F)cccc1Cl	-	-	-	-	-	-
COc1ccc(CNc2n[nH]c(-c3ccco3)n2)cc1OC	.	-	.	.	-	?
CN(C)c1ccc(C(CNS(=O)(=O)c2ccc(F)cc2)N2CCOCC2)cc1 (configuration not stated)	.	-	.	.	-	-
CC(=O)Nc1cccc(C(=O)N/N=C/c2cccc(C)n2)c1	-	-	.	.	13µM	-
Cc1ccc(NCc2nc3ccccc3n2CCOc2ccccc2)cc1	-	-	-	?	15.8µM	22.4µM
CCCCC(=O)NC(c1cccc([N+](=O)[O-])c1)c1c(OC(C)=O)ccc2ccccc12 (configuration not stated)	-	-	-	-	-	?
Cc1ccc(NC(=O)c2cnc(SCC(=O)N3CCCc4ccccc43)n(C)c2=O)cc1C	.	-	.	.	-	-
Nn1cnnc1N/N=C/c1cc(Br)cc(Br)c1O	-	-	?	-	89.1µM	31.6µM
COc1ccc(-c2nc(-c3ccc4c(c3)OCO4)[nH]c2-c2ccc(OC)cc2)cc1	-	?	-	?	13µM	18µM
Cc1cc2nnc(SCc3ccc(F)cc3)n2c2ccccc12	.	-	.	.	-	-
COc1ccc(CNC(=O)c2ccc(Cn3cc(Cl)cn3)o2)cc1	-	-	.	.	-	-
CC(C)[C@H](NC(=O)c1ccccc1)C(=O)OCc1nnc(-c2ccccc2)o1	?	?	-	.	22µM	.
Cc1cccc(OCCNc2cc(N3CCN(C)CC3)ccc2[N+](=O)[O-])c1	-	50µM	-	-	40µM	?
O=c1c(-n2cncn2)c[nH]n1-c1cccc(Cl)n1	-	?	-	.	50µM	50µM
Cc1cccc(CN(CC(=O)N/N=C/c2ccco2)S(=O)(=O)c2ccc(Cl)cc2)c1	-	?	-	.	79µM	50µM
SMILES	PI5P4Ka inh	HP1b binding inh	JMJD2E inh	L3MBTL1 block	JMJD2A Tudor	BAZ2B inh
CCOc1ccc(/C=N/n2c(C3CCCCC3)n[nH]c2=S)cc1	-	-	.	.	?	-
O=C(O)c1ccc(/C=N/NC(=O)c2cc3ccccc3cc2O)cc1	?	-	.	31.6µM	-	.
S=c1[nH]nc(Cc2cccs2)n1-c1ccccc1Cl	-	-	-	-	14.1µM	-
COc1cc(/C=N/NC(N)=O)cc([N+](=O)[O-])c1O	-55.7	-	-	-	-	?
CC1=C/C(=N\N=C2\NC(=O)C(CC(=O)Nc3ccccc3)S2)CC(C)(C)C1 (configuration not stated)	-	-	-	-	?	-
COc1ccc(C(=O)c2cn(CC(=O)Nc3cc(C)ccc3C)c3nc(C)ccc3c2=O)cc1	.	-	.	.	-	-
